Some test systems named below: HCT-15 colon; HT29 colon; SNB-75 CNS; SNB-19 CNS; U251 CNS; PC-3 prostate; SK-MEL-5 melanoma; UACC-62 melanoma; LOX IMVI melanoma; SK-MEL-28 melanoma; SK-MEL-2 melanoma; EKVX NSCLC; SN12C renal; UO-31 renal; TK-10 renal; ACHN renal; CAKI-1 renal; A498 renal; CCRF-CEM leukemia; MOLT-4 leukemia.
Common to all, as to experiment: NCI-60 one-dose screen, 48 h (100 = growth as untreated, 0 = no growth, -100 = all killed)
Details in all cases: 10 µM unless noted

This is part of a sample that, as a whole, favours compounds with a hit. Of some 83,000 tested, about 20% had one in any assay.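 Step 1: grow cells in 96-well plates. Step 2: add test compound at a single concentration. Step 3: incubate 48 h. Step 4: record percent growth.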 Values without a mark were called inactive. Calls of active or inactive are those of the source. Rule for the calls: active = growth percent below 10; inactive = the rest.

Turning to `Cc1ccc2c(c1)nc(C)n2-c1ncnc2c1CC(C)c1cc(O)ccc1N2C` (stereo not given), the growth in the test on HCT-15 colon was 26.7%; in the test on HT29 colon, 36.8%; in the test with SNB-75 CNS, 25.3%; in the test with SNB-19 CNS, 48.7%; in the test on U251 CNS, 20%; with PC-3 prostate it was 29.6%. Moreover, the growth in the test with SK-MEL-5 melanoma was 23.7%; with UACC-62 melanoma, 39.3%; in the test with LOX IMVI melanoma it was 43%; in the test with SK-MEL-28 melanoma it was 61.1%; in the test on SK-MEL-2 melanoma, 21.4%; in the test with EKVX NSCLC it was 44.2%. The growth was 52.3% in the test with SN12C renal; 47.9% with UO-31 renal; 56.1% with TK-10 renal; 49.5% in the test with ACHN renal; 42.4% with CAKI-1 renal; 6.65% (active) in the test on A498 renal. Moreover, the growth in the test with CCRF-CEM leukemia was 9.39% (active); in the test on MOLT-4 leukemia it was 13.4%.
As to `Cn1cc(-c2nonc2-c2c[nH]c3ccccc23)c2cc(Br)ccc21`, the growth in the test on HCT-15 colon is 18.5%; with HT29 colon, 8.18% (active); in the test with SNB-75 CNS it was 46.3%; in the test with SNB-19 CNS, 49.7%; with U251 CNS, 29.8%; in the test on PC-3 prostate, 41.7%. The growth was 48% with SK-MEL-5 melanoma; 34.2% with UACC-62 melanoma; 19% in the test with LOX IMVI melanoma; 60.8% in the test on SK-MEL-28 melanoma; 41% with SK-MEL-2 melanoma; 33.6% in the test on EKVX NSCLC. In addition, the growth is 55% in the test with SN12C renal; 36.8% with UO-31 renal; 53.3% in the test on TK-10 renal; 40.3% with ACHN renal; 26.3% with CAKI-1 renal; 40.3% in the test with A498 renal. In addition, the results for the growth in the test with CCRF-CEM leukemia and in the test on MOLT-4 leukemia were 31% and 17.8%, respectively.
Regarding `OC1(c2ccccc2)c2ccccc2N(c2ccccc2)c2ccc(Cl)cc21` (stereo not given), the growth with HCT-15 colon is -44.2% (active); in the test on HT29 colon, -77.5% (active); in the test with SNB-75 CNS it was -57.6% (active); in the test on SNB-19 CNS it was -91.6% (active); in the test with U251 CNS it was -87.9% (active); in the test with PC-3 prostate, -75.1% (active). Also, the growth in the test on SK-MEL-5 melanoma is -97.6% (active); in the test on UACC-62 melanoma it was -92% (active); in the test with LOX IMVI melanoma it was -93.6% (active); with SK-MEL-28 melanoma, -97.1% (active); in the test on SK-MEL-2 melanoma it was -72.1% (active); in the test with EKVX NSCLC it was -81.8% (active). Also, the growth is -81.6% (active) in the test with SN12C renal; -95% (active) in the test on UO-31 renal; -95.5% (active) in the test with TK-10 renal; -99.5% (active) in the test on ACHN renal; -9.02% (active) in the test on CAKI-1 renal; -62.6% (active) in the test on A498 renal. The results for the growth in the test with CCRF-CEM leukemia and in the test on MOLT-4 leukemia were -13% (active) and 1.26% (active), respectively.
Regarding `COc1ccc2[nH]cc(-c3nonc3-c3c[nH]c4ccc(Br)cc34)c2c1`, the growth in the test with HCT-15 colon was 19.9%; in the test with HT29 colon it was 5.38% (active); in the test on SNB-75 CNS, 58.6%; in the test on SNB-19 CNS, 62.9%; with U251 CNS, 42.2%; in the test on PC-3 prostate, 39.8%. For the same compound, the growth is 78.1% in the test on SK-MEL-5 melanoma; 56% in the test with UACC-62 melanoma; -33.4% (active) with LOX IMVI melanoma; 84.1% in the test with SK-MEL-28 melanoma; 73.1% in the test with SK-MEL-2 melanoma; 29.9% with EKVX NSCLC. For the same compound, the growth is 67.7% in the test with SN12C renal; 36.5% in the test with UO-31 renal; 49.9% with TK-10 renal; 38.7% in the test with ACHN renal; 24.8% with CAKI-1 renal; 51.4% in the test on A498 renal. Besides, the growth is 38.6% in the test with CCRF-CEM leukemia and 28.3% with MOLT-4 leukemia.
For `O=c1oc2c(cc1-c1ccccc1)c(=O)[nH]c1ccccc12`, the growth in the test on HCT-15 colon is 98.2%; with HT29 colon, 96.6%; in the test on SNB-75 CNS, 92.7%; in the test on SNB-19 CNS, 97.4%; in the test on U251 CNS, 93.4%; in the test with PC-3 prostate, 96.3%. Moreover, the growth is 99.4% with SK-MEL-5 melanoma; 95.5% with UACC-62 melanoma; 95.8% in the test on LOX IMVI melanoma; 99.7% in the test on SK-MEL-28 melanoma; 107% in the test with SK-MEL-2 melanoma; 91.4% in the test with EKVX NSCLC. In addition, the growth with SN12C renal is 96.6%; in the test on UO-31 renal it was 96.6%; with TK-10 renal it was 99.4%; with ACHN renal it was 102%; in the test on CAKI-1 renal it was 97.5%; in the test with A498 renal, 96.9%. The growth was 101% with CCRF-CEM leukemia and 99.7% in the test with MOLT-4 leukemia.
As for `COC(=O)c1ccc2c(c1)c1c(C)c3cnccc3c(C)c1n2C`, the growth was -8.77% (active) with HCT-15 colon; -10.9% (active) with HT29 colon; 8.05% (active) in the test with SNB-75 CNS; -1.59% (active) with SNB-19 CNS; -16.5% (active) in the test with U251 CNS; 5.43% (active) in the test with PC-3 prostate. The growth in the test on SK-MEL-5 melanoma is -91.3% (active); with UACC-62 melanoma, -82.3% (active); in the test on LOX IMVI melanoma it was -55% (active); in the test on SK-MEL-28 melanoma it was -54.5% (active); in the test with SK-MEL-2 melanoma, -56.2% (active); with EKVX NSCLC, -7.49% (active). Besides, the growth was -3.93% (active) with SN12C renal; -45.7% (active) with UO-31 renal; -15.5% (active) in the test on TK-10 renal; -27.7% (active) in the test with ACHN renal; -10.2% (active) in the test on CAKI-1 renal; -84.3% (active) in the test on A498 renal. Also, the growth with CCRF-CEM leukemia was 6.83% (active); with MOLT-4 leukemia, 2.75% (active).
Consider `Cn1cc(-c2csc(-c3cn(CCCN4CCOCC4)c4ccc(F)cc34)n2)c2cccnc21`, for which the growth with HCT-15 colon was 27.1%; with HT29 colon, 1.97% (active); in the test with SNB-75 CNS it was 87.1%; with SNB-19 CNS, 77.1%; in the test with U251 CNS it was 51.1%; with PC-3 prostate it was 29.6%. Besides, the growth with SK-MEL-5 melanoma is 25.1%; in the test with UACC-62 melanoma it was 72.2%; in the test on LOX IMVI melanoma, 26.6%; with SK-MEL-28 melanoma, 77.5%; with SK-MEL-2 melanoma, 86.3%; in the test with EKVX NSCLC, 63%. Also, the growth in the test on SN12C renal is 78.5%; with UO-31 renal it was 50.2%; in the test with TK-10 renal it was 75.1%; in the test with ACHN renal, 63.8%; in the test on CAKI-1 renal it was 79%; in the test on A498 renal it was 36.1%. Also, the growth with CCRF-CEM leukemia is 36.4%; in the test on MOLT-4 leukemia, 32.1%.

The values above are taken from PubChem BioAssay (NCI).
